From PubChem BioAssay AID1159580 (chemical genetic matrix, 2015)
Several values for one entry are separate records, joined by “and”; a condition that tells them apart may be missing. Equal entries are not always repeated. Screen size: about 5,500 compounds; about 2,000 (36%) were called active. About 18% were inconclusive and are not listed. No stated cut-off is given here; in the data, active means normalized growth mostly below about 0.91 (no sharp cut-off); inconclusive means no clear call, values can overlap the other calls; inactive means mostly above about 0.92. This is one part of the list.

Assay: chemical genetic growth profiling, strain panel (AID 1159580);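 further: tested at 20 µM; growth read once vehicle control cultures reached saturation at 30 °C; 1 = growth at the plate median or of vehicle wells; lower values mean less growth of the strain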
Conditions: S. cerevisiae deletion strains, growth OD

Measured: normalized growth

C=C1CC[C@H](O)C/C1=C/C=C1\CCC[C@]2(C)C([C@H](C)/C=C/[C@H](C)C(C)C)CC[C@@H]12 (stereo not given in full)
inactive: locus YAL013W, strain DEP1, active compounds read low 0.977 | locus YAL021C, strain ccr4, active compounds read low 1.05 | locus YAL026C, strain drs2, active compounds read low 1 | locus YAL030W, strain snc1, active compounds read low 1.02 | locus YBL061C, strain skt5, active compounds read low 1.02 | locus YBR009C, strain hhf1, active compounds read low 0.991 | locus YBR021W, strain FUR4, active compounds read low 1.04 | locus YBR023C, strain chs3, active compounds read low 0.998 | locus YBR171W, strain sec66, active compounds read low 1.01 | locus YBR229C, strain ROT2, active compounds read low 0.944 | locus YBR231C, strain swc5, active compounds read low 0.995 | locus YBR279W, strain paf1, active compounds read low 1.01 | locus YCL011C, strain gbp2, active compounds read low 1.02 | locus YCL016C, strain dcc1, active compounds read low 0.995 | locus YCL029C, strain bik1, active compounds read low 0.968 | locus YCL069W, strain vba3, active compounds read low 1.01 | locus YCR088W, strain abp1, active compounds read low 1.03 | locus YDL005C, strain med2, active compounds read low 1 | locus YDL035C, strain GPR1, active compounds read low 0.929 | locus YDL040C, strain nat1, active compounds read low 1.02 | locus YDL074C, strain BRE1, active compounds read low 0.961 | locus YDL101C, strain DUN1, active compounds read low 0.976 | locus YDL185W, strain tfp1, active compounds read low 0.981 | locus YDL192W, strain arf1, active compounds read low 0.976 | locus YDR001C, strain nth1, active compounds read low 1.03 | locus YDR069C, strain doa4, active compounds read low 1.03 | locus YDR101C, strain arx1, active compounds read low 0.948 | locus YDR137W, strain rgp1, active compounds read low 0.939 | locus YDR150W, strain NUM1, active compounds read low 0.977 | locus YDR159W, strain sac3, active compounds read low 1.02 | locus YDR162C, strain NBP2, active compounds read low 0.863 | locus YDR195W, strain ref2 1.03 | locus YDR297W, strain sur2, active compounds read low 1.01 | locus YDR318W, strain mcm21, active compounds read low 0.98 | locus YDR334W, strain swr1, active compounds read low 1.03 | locus YDR335W, strain msn5, active compounds read low 1.03 | locus YDR388W, active compounds read low 0.977 | locus YDR392W, strain spt3, active compounds read low 0.911 | locus YDR502C, strain sam2, active compounds read low 0.998 | locus YEL003W, strain gim4, active compounds read low 1.03 | locus YEL037C, strain rad23, active compounds read low 1.01 | locus YEL061C, strain CIN8 (second series), active compounds read low 1.03 | locus YEL061C, strain CIN8, active compounds read low 0.982 | locus YER015W, strain faa2, active compounds read low 1.01 | locus YER016W, strain bim1, active compounds read low 1.02 | locus YER110C, active compounds read low 0.977 | locus YER111C, strain swi4, active compounds read low 0.996 | locus YER155C, strain BEM2 (second series), active compounds read low 1.06 | locus YER155C, strain BEM2, active compounds read low 0.997 | locus YER167W, strain BCK2, active compounds read low 0.999 | locus YFR010W, strain ubp6, active compounds read low 1.02 | locus YGL078C, strain dbp3, active compounds read low 0.972 | locus YGL086W, strain mad1, active compounds read low 0.958 | locus YGL167C, strain pmr1, active compounds read low 1.03 | locus YGL173C, strain kem1, active compounds read low 1.04 | locus YGL227W, strain vid30, active compounds read low 1.01 | locus YGL240W, strain doc1, active compounds read low 1.03 | locus YGL248W, strain PDE1, active compounds read low 0.978 | locus YGL253W, strain hxk2, active compounds read low 0.989 | locus YGR078C, strain PAC10, active compounds read low 0.974 | locus YGR135W, strain pre9, active compounds read low 1.03 | locus YGR252W, strain gcn5, active compounds read low 1.08 | locus YHR013C, strain ard1, active compounds read low 1.07 | locus YHR027C, strain rpn1, active compounds read low 1.03 | locus YHR030C, strain SLT2, active compounds read low 0.998 and 0.979 | locus YHR079C, strain IRE1 (second series), active compounds read low 0.964 | locus YHR079C, strain IRE1, active compounds read low 0.997 | locus YHR094C, strain hxt1, active compounds read low 0.978 | locus YHR129C, strain ARP1, active compounds read low 0.988 | locus YHR142W, strain chs7, active compounds read low 1 | locus YHR200W, strain rpn10, active compounds read low 0.981 | locus YIL066C, strain RNR3, active compounds read low 0.968 | locus YIL073C, strain SPO22, active compounds read low 0.994 | locus YIL125W, strain kgd1, active compounds read low 0.98 | locus YIR030C, strain dcg1, active compounds read low 0.984 | locus YJL092W, strain hpr5, active compounds read low 1.02 | locus YJL095W, strain BCK1 (second series), active compounds read low 1.02 | locus YJL095W, strain BCK1, active compounds read low 0.959 and 1 | locus YJL115W, strain asf1, active compounds read low 1.02 | locus YJL129C, strain trk1, active compounds read low 1.02 | locus YJL134W, strain LCB3, active compounds read low 0.982 | locus YJL154C, strain vps35, active compounds read low 1.03 | locus YJL164C, strain tpk1, active compounds read low 1.01 | locus YJL166W, strain qcr8, active compounds read low 1 | locus YJL168C, strain set2, active compounds read low 0.991 | locus YJL187C, strain SWE1 (second series), active compounds read low 0.965 | locus YJR043C, strain POL32, active compounds read low 0.956 | locus YJR066W, strain TOR1, active compounds read low 0.891 | locus YJR075W, strain HOC1, active compounds read low 0.979 | locus YKL009W, strain mrt4, active compounds read low 0.935 | locus YKL068W, active compounds read low 0.994 | locus YKL085W, strain MDH1 (second series), active compounds read low 0.993 | locus YKL085W, strain MDH1, active compounds read low 0.993 | locus YKL160W, strain elf1, active compounds read low 1.01 | locus YKR001C, strain vps1, active compounds read low 0.949 | locus YKR026C, strain gcn3, active compounds read low 1.02 | locus YKR091W, strain srl3, active compounds read low 1.01 | locus YLL001W, strain dnm1, active compounds read low 1.02 | locus YLL026W, active compounds read low 1.01 | locus YLL041C, strain sdh2, active compounds read low 1.03 | locus YLR027C, strain aat2, active compounds read low 1.01 | locus YLR039C, strain RIC1, active compounds read low 0.777 | locus YLR058C, strain SHM2, active compounds read low 0.978 | locus YLR102C, strain apc9, active compounds read low 0.991 | locus YLR113W, strain HOG1, active compounds read low 1.02 | locus YLR221C, strain rsa3, active compounds read low 1.02 | locus YLR258W, strain gsy2, active compounds read low 1.01 | locus YLR262C, strain YPT6 (second series), active compounds read low 0.907 | locus YLR262C, strain YPT6, active compounds read low 0.758 | locus YLR268W, strain sec22, active compounds read low 0.937 | locus YLR320W, strain mms22, active compounds read low 0.987 | locus YLR330W, strain CHS5, active compounds read low 0.984 | locus YLR342W, strain FKS1 (second series), active compounds read low 0.991 | locus YLR342W, strain FKS1, active compounds read low 1.01 | locus YLR357W, strain rsc2, active compounds read low 1.05 | locus YLR370C, strain arc18, active compounds read low 1.04 | locus YLR371W, strain rom2, active compounds read low 1.01 | locus YLR384C, strain iki3, active compounds read low 1.02 | locus YLR418C, strain cdc73, active compounds read low 0.985 | locus YML016C, strain PPZ1, active compounds read low 0.984 | locus YML032C, strain rad52, active compounds read low 0.979 | locus YML120C, strain ndi1, active compounds read low 1.03 | locus YML124C, strain tub3, active compounds read low 0.985 | locus YMR058W, strain fet3, active compounds read low 1 | locus YMR078C, strain ctf18, active compounds read low 0.984 | locus YMR125W, strain sto1, active compounds read low 1.02 | locus YMR129W, active compounds read low 1.02 | locus YMR205C, strain PFK2, active compounds read low 1.02 | locus YMR223W, strain ubp8, active compounds read low 1.01 | locus YMR231W, strain pep5, active compounds read low 1 | locus YMR263W, strain SAP30, active compounds read low 0.976 | locus YMR307W, strain GAS1, active compounds read low 0.923 | locus YNL067W, strain RPL9B, active compounds read low 0.982 | locus YNL071W, strain lat1, active compounds read low 0.983 | locus YNL183C, strain NPR1, active compounds read low 0.98 | locus YNL209W, strain ssb2, active compounds read low 1.01 | locus YNL233W, strain BNI4, active compounds read low 0.993 | locus YNL248C, strain rpa49, active compounds read low 1.02 | locus YNL250W, strain rad50, active compounds read low 0.993 | locus YNL271C, strain bni1, active compounds read low 0.967 | locus YNL298W, strain CLA4, active compounds read low 0.969 | locus YNL307C, strain MCK1, active compounds read low 0.989 | locus YNL322C, strain KRE1 (second series), active compounds read low 1.03 | locus YNL322C, strain KRE1, active compounds read low 0.999 | locus YNR049C, strain mso1, active compounds read low 1.02 | locus YNR052C, strain pop2, active compounds read low 0.981 | locus YOL006C, strain TOP1, active compounds read low 0.967 | locus YOL012C, strain htz1 1.45 | locus YOL147C, strain pex11, active compounds read low 0.993 | locus YOR001W, strain rrp6, active compounds read low 1 | locus YOR061W, strain CKA2, active compounds read low 0.953 | locus YOR069W, strain VPS5, active compounds read low 0.98 | locus YOR070C, strain gyp1, active compounds read low 1.01 | locus YOR080W, strain dia2, active compounds read low 1.01 | locus YOR083W, strain WHI5, active compounds read low 0.985 | locus YOR106W, strain vam3, active compounds read low 1.04 | locus YOR136W, strain idh2, active compounds read low 0.981 | locus YOR144C, strain elg1, active compounds read low 0.989 | locus YOR184W, strain ser1, active compounds read low 0.939 | locus YOR231W, strain MKK1, active compounds read low 1.02 | locus YOR265W, strain rbl2, active compounds read low 1.01 | locus YOR270C, strain vph1, active compounds read low 0.873 | locus YOR290C, strain snf2, active compounds read low 1.02 | locus YOR316C, strain cot1, active compounds read low 0.978 | locus YPL051W, strain arl3, active compounds read low 1.01 | locus YPL055C, strain LGE1, active compounds read low 1.01 | locus YPL078C, strain atp4, active compounds read low 1.01 | locus YPL106C, strain sse1, active compounds read low 1.09 | locus YPL240C, strain hsp82, active compounds read low 1.01 | locus YPL256C, strain CLN2, active compounds read low 1.01 | locus YPR119W, strain clb2, active compounds read low 0.982 | locus YPR141C, strain kar3, active compounds read low 0.981 | locus YPR163C, strain tif3, active compounds read low 0.992 | locus YPR167C, strain met16, active compounds read low 0.985 | strain wtn01, active compounds read low 0.981
